From PubChem BioAssay (EPA / NIEHS)
Results filed as inconclusive are left out. Active and inactive are the calls of the source. Rule for the calls, unless noted: active = hit-call score of the fitted dose curve at least 0.9, where 1 is the maximum; inactive = score below 0.9.

What was measured:
[1] = CCTE_Shafer_MEA_dev_firing_rate_mean: CCTE's Neural Network Formation Assay for Mean Firing Rate, Shafer Lab (AID 2284031)
Procedure, shortened: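 Spike frequency (spikes/recording length, averaged over active electrodes) was recorded on days 5, 7, 9 and 12 and collapsed to AUC; rat cortical cultures received compound continuously over 12 days of network development.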

[2] = CCTE_Shafer_MEA_dev_per_burst_spike_percent: CCTE's Neural Network Formation Assay for Percent of Spikes in a Burst, Shafer Lab (AID 2284032);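 note: fitted as a decrease in burst spike percentage below DMSO baseline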
Procedure, shortened: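 Value is trapezoidal AUC over recordings on days 5, 7, 9 and 12 of the well-mean fraction of spikes falling in single-electrode bursts; rat cortical cultures exposed continuously from plating, treatment renewed DIV 5 and 9, fitted downward against DMSO.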

[3] = CCTE_Shafer_MEA_dev_active_electrodes_number: CCTE's Neural Network Formation Assay for Number of Active Electrodes, Shafer Lab (AID 2284040; active = hit-call score of the fitted dose curve at least 0.9, where 1 is the maximum;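 note: potency for loss of active electrodes versus DMSO so lower counts are hits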)
Procedure, shortened: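 Counts electrodes per well firing at least 5 spikes/min, recorded on days 5, 7, 9 and 12 in rat cortical cultures dosed continuously from plating (treatment refreshed DIV 5, 9). Value is the area under the curve over recordings, fitted downward relative to DMSO.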

[4] = CCTE_Shafer_MEA_dev_burst_rate: CCTE's Neural Network Formation Assay for Burst Rate, Shafer Lab (AID 2284042)
Procedure, shortened: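 Exposure ran continuously over 12 days of network development in rat cortical cultures, with compound refreshed during full media changes on DIV 5 and 9. Single-electrode bursts per recording time, well-mean over active electrodes, trapezoidal AUC across days 5–12, fitted downward relative to DMSO.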

[5] = CCTE_Shafer_MEA_dev_bursting_electrodes_number: CCTE's Neural Network Formation Assay for Number of Bursting Electrodes, Shafer Lab (AID 2284043; active = hit-call score of the fitted dose curve at least 0.9, where 1 is the maximum;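 note: potency is for loss of bursting electrodes relative to DMSO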)
Procedure, shortened: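 Rat cortical primary neurons, 48-well MEA, 16 electrodes/well; dosing DIV 0–12, re-dosed with full media change DIV 5, 9. Recordings DIV 5/7/9/12, AxIS adaptive spike detector; bursting electrode = ≥1 burst/2 min. AUC across days; loss of signal vs DMSO.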

[6] = CCTE_Shafer_MEA_dev_per_burst_interspike_interval: CCTE's Neural Network Formation Assay for Burst Interspike Interval, Shafer Lab (AID 2284044);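 note: potency for a decrease of within-burst interspike interval below DMSO level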
Procedure, shortened: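 Readout is the average time between spikes inside single-electrode bursts, taken as a well mean across bursting electrodes. Cortical neurons from rat developed networks on MEA plates under continuous 12-day exposure; recordings on days 5, 7, 9 and 12 were integrated by trapezoidal AUC.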

[7] = CCTE_Shafer_MEA_dev_burst_duration_mean: CCTE's Neural Network Formation Assay for Mean Burst Duration, Shafer Lab (AID 2284045)
Procedure, shortened: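 Rat cortical cultures, 1.5 x 10^5 cells/well with laminin drop; continuous dosing days 0–12, media plus treatment refreshed DIV 5, 9. AxIS adaptive spike detection; mean single-electrode burst duration, AUC over four recordings, negative direction vs DMSO.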

[8] = CCTE_Shafer_MEA_dev_interburst_interval_mean: CCTE's Neural Network Formation Assay for Mean Interburst Interval, Shafer Lab (AID 2284046);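 note: well-mean interburst interval of bursting electrodes as AUC over four recording days; curve fitted for decrease in interburst interval relative to DMSO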
Procedure, shortened: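 Primary rat cortical neurons on PEI-coated 48-well MEA plates (laminin added with cells at plating) (16 electrodes/well), exposed from plating day 0 with renewal at DIV 5 and 9. Mean inter-burst interval averaged over bursting electrodes, AUC across days 5, 7, 9, 12; DMSO baseline.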

[9] = CCTE_Shafer_MEA_dev_inter_network_spike_interval_mean: CCTE's Neural Network Formation Assay for Mean Inter-network Spike Interval, Shafer Lab (AID 2284047)
Procedure, shortened: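 Mean time between consecutive network-spike peaks, recorded extracellularly (adaptive spike detection) on DIV 5, 7, 9 and 12, summarized as trapezoidal AUC. Rat cortical cultures on MEAs dosed continuously days 0–12, re-dosed at feeds; loss-of-signal fit relative to DMSO.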

[10] = CCTE_Shafer_MEA_dev_network_spike_number: CCTE's Neural Network Formation Assay for Number of Network Spikes, Shafer Lab (AID 2284048)
Procedure, shortened: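 Rat cortical primary cultures on 48-well MEA (16 electrodes/well); continuous exposure DIV 0–12, full medium and treatment exchange DIV 5, 9. Readout: network spike count, AxIS adaptive detection, recordings DIV 5/7/9/12 collapsed to AUC; loss-of-signal fit, DMSO baseline.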

[11] = CCTE_Shafer_MEA_dev_network_spike_peak: CCTE's Neural Network Formation Assay for Mean Number of Electrodes in Network Spike, Shafer Lab (AID 2284049);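 note: fitted for loss of signal meaning fewer electrodes in network spikes than DMSO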
Procedure, shortened: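 Network-spike peak electrode count from recordings on days 5, 7, 9 and 12 was combined as trapezoidal area under the curve. Rat cortical cultures were treated continuously from plating, with compound renewed at each feed (DIV 5, 9); fits versus DMSO.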

[12] = CCTE_Shafer_MEA_dev_spike_duration_mean: CCTE's Neural Network Formation Assay for Mean Spike Duration, Shafer Lab (AID 2284051);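 note: mean network spike duration pooled as area under curve over DIV 5 to 12 recordings; potency for a decrease in mean network spike duration versus DMSO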
Procedure, shortened: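 Spontaneous activity was recorded on days 5, 7, 9 and 12 from rat cortical cultures grown on microelectrode arrays and dosed continuously from day 0, with media and compound renewed after the DIV 5 and 9 recordings. Network-spike duration was collapsed by area under the curve.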

[13] = CCTE_Shafer_MEA_dev_network_spike_duration_std: CCTE's Neural Network Formation Assay for Standard Deviation of Network Spike Duration, Shafer Lab (AID 2284052);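 note: hits are decreases in network spike duration SD versus DMSO vehicle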
Procedure, shortened: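 Network spike duration variability was collapsed across recordings on days 5, 7, 9 and 12 by trapezoidal area-under-curve and fitted downward against DMSO. Cultures were rat cortical neurons on PEI-coated MEA plates, dosed continuously from plating, refed with compound DIV 5/9.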

[14] = CCTE_Shafer_MEA_dev_per_network_spike_spike_number_mean: CCTE's Neural Network Formation Assay for Mean Number of Spikes in a Network Spike, Shafer Lab (AID 2284053);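 note: fitted as decrease in spikes per network spike relative to DMSO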
Procedure, shortened: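 Mean spike count within each network spike, taken in a 0.05 s window at its peak, was recorded on days 5, 7, 9 and 12 and integrated as trapezoidal area under the curve. Rat cortical cultures on MEA plates received continuous compound from day 0, refreshed at medium changes on DIV 5 and 9.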

[15] = CCTE_Shafer_MEA_dev_per_network_spike_spike_percent: CCTE's Neural Network Formation Assay for Percent of Spikes in a Network Spike, Shafer Lab (AID 2284054)
Procedure, shortened: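 Read-out: percent of spikes falling in a 0.05 s window at network-spike peak, from spontaneous MEA recordings on days 5, 7, 9 and 12; trapezoidal AUC; loss of signal versus DMSO. Rat cortical cultures, compound present throughout.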

[16] = CCTE_Shafer_MEA_dev_LDH: CCTE's Lactate Dehydrogenase Assay for Cytotoxicity in the Neural Network Formation Assay, Shafer Lab (AID 2284068; active = hit-call score of the fitted dose curve at least 0.9, where 1 is the maximum;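 note: exposure for twelve days from plating with re-dosing on DIV 5 and 9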)
Procedure, shortened: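 Primary rat cortical neurons were cultured on PEI-coated MEA plates and exposed from plating through day 12, with compound renewed at medium changes on DIV 5 and 9. LDH activity was read spectrophotometrically; loss of signal versus DMSO indicates reduced viability.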

[17] = CCTE_Shafer_MEA_dev_AB: CCTE's Alamar Blue Assay for Cytotoxicity in the Neural Network Formation Assay, Shafer Lab (AID 2284083; active = hit-call score of the fitted dose curve at least 0.9, where 1 is the maximum;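 note: resazurin reduction fluorescence as viability of cultured neurons; twelve days of exposure from plating with re-dosing on DIV 5 and 9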)
Procedure, shortened: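 Resazurin fluorescence, relative to DMSO, gauges viability after twelve days of exposure that began at plating of rat cortical neurons (1.5 x 10^5 cells/well, 48-well MEA); treatment renewed with full medium exchange on DIV 5 and 9.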

Measured: AC50

O=C1CC2(CCCC2)CC(=O)N1CCCCN1CCN(c2ncccn2)CC1
inactive: [1] | [4] | [7] | [8] | [9] | [10] | [13] | [15] | [16]
active: [2] 15 µM | [3] 9.97 µM | [5] 15 µM | [6] 2.98 µM | [11] 15 µM | [12] 15 µM | [14] 21.6 µM | [17] 15 µM
